# According to PubChem BioAssay (NCI):
# Compounds without any hit were thinned out: in the full panel of roughly 83,000, 20% have a hit.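 Single-dose data. Exposure time 48 hours. Values below 10 considered active.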 Values without a mark were called inactive. Active and inactive are the calls of the source.
# How the values were obtained:
# Assay in all cases: NCI-60 one-dose screen, 48 h (100 = growth as untreated, 0 = no growth, -100 = all killed)
# Conditions in all cases: 10 µM unless noted
# RPMI-8226 leukemia = system: RPMI-8226 leukemia
# OVCAR-8 ovarian = system: OVCAR-8 ovarian
# OVCAR-5 ovarian = system: OVCAR-5 ovarian
# OVCAR-4 ovarian = system: OVCAR-4 ovarian
# SK-OV-3 ovarian = system: SK-OV-3 ovarian
# OVCAR-3 ovarian = system: OVCAR-3 ovarian
# HS 578T breast = system: HS 578T breast
# NCI/ADR-RES ovarian = system: NCI/ADR-RES ovarian
# T-47D breast = system: T-47D breast
# BT-549 breast = system: BT-549 breast
# MDA-MB-435 melanoma = system: MDA-MB-435 melanoma
# MCF7 breast = system: MCF7 breast
# HCT-116 colon = system: HCT-116 colon
# HCC-2998 colon = system: HCC-2998 colon
# KM12 colon = system: KM12 colon
# IGROV1 ovarian = system: IGROV1 ovarian
# SW-620 colon = system: SW-620 colon
SMILES,growth (RPMI-8226 leukemia),growth (OVCAR-8 ovarian),growth (OVCAR-5 ovarian),growth (OVCAR-4 ovarian),growth (SK-OV-3 ovarian),growth (OVCAR-3 ovarian),growth (HS 578T breast),growth (NCI/ADR-RES ovarian),growth (T-47D breast),growth (BT-549 breast),growth (MDA-MB-435 melanoma),growth (MCF7 breast),growth (HCT-116 colon),growth (HCC-2998 colon),growth (KM12 colon),growth (IGROV1 ovarian),growth (SW-620 colon)
CC1=NC2=CC=CC3=NC(C(Cl)(Cl)Cl)=NC(=N1)N23,50.3%,84.9%,112%,73%,87.3%,34.8%,62.6%,81.6%,61.4%,45.9%,77.9%,62.7%,68.3%,57.5%,85.5%,,
COc1ccc(OC)c(C2OC(c3ccc4ccccc4c3O)=NN2C(C)=O)c1 (configuration not stated),66.6%,,102%,75.5%,58%,52.4%,71.7%,59.2%,63.7%,84.4%,8.75% (active),37.3%,55.5%,,60.1%,75.8%,54.5%
N#Cc1ccc(N2Cc3ccccc3OC3=C2C(=O)c2c(O)ccc(O)c2C3=O)cc1,5.99% (active),3.86% (active),-1.88% (active),-43.4% (active),63.8%,-93.2% (active),-14.4% (active),19.7%,-46% (active),-17.9% (active),-43.9% (active),,-44.3% (active),30.7%,8.89% (active),,-67.5% (active)
O=[N+]([O-])c1ccc(C(c2ccccc2)c2ccccc2)cc1,98.1%,107%,96.6%,,102%,98.9%,109%,88.8%,109%,,99.5%,84.9%,70.4%,92%,90.9%,84.4%,87.5%
COc1cc(-c2nn(-c3cccc(NC(=O)Nc4ccc(Cl)c(C(F)(F)F)c4)c3)cc2-c2ccncc2)ccc1Cl,-8.66% (active),-19.9% (active),35.8%,20.8%,0.426% (active),-12.4% (active),2.21% (active),-0.864% (active),,7.16% (active),-52.3% (active),0.143% (active),5.3% (active),,2.88% (active),25.6%,15.4%
COc1ccc2c(c1)cn1c3ccc(OC)cc3[nH]c(=O)c21,-37.8% (active),-47.4% (active),21.3%,40.4%,22.5%,,,-2.47% (active),-32.2% (active),-0.958% (active),-80% (active),-47.5% (active),-75.8% (active),-68.5% (active),-61.7% (active),-54% (active),
NC(N)=Nc1nc2ccccc2o1,58.2%,110%,110%,110%,107%,,,95.1%,98.3%,89.9%,122%,96.8%,95.5%,82.5%,95.9%,102%,95.7%
O=C1Nc2ccc(Cl)cc2C12Nc1cc(Cl)ccc1S2 (configuration not stated),44.3%,99.2%,113%,,108%,72%,144%,82.5%,33.8%,80%,91.4%,43.4%,61.2%,78.9%,70.7%,,98.9%
NC(=S)N/N=C(/CCN1CCCC1)CC(C1=C(O)C2=CCCCC2OC1=O)c1ccccc1 (configuration not stated),73.9%,88.2%,96.9%,62.2%,94.3%,21.8%,96.7%,40.4%,,90.9%,90.7%,14.9%,9.46% (active),102%,102%,52.8%,
COc1cc(-c2nn(-c3cccc(NC(=O)Nc4cc(C(F)(F)F)cc(C(F)(F)F)c4)c3)cc2-c2ccncc2)ccc1Cl,-11.7% (active),-12.7% (active),16.3%,17.2%,-9.79% (active),-57.9% (active),-25.8% (active),1.11% (active),,-8.96% (active),-58.3% (active),1.74% (active),-43.6% (active),-10.8% (active),-14.8% (active),19.9%,-2.89% (active)
COc1ccc(Nc2nn3c(C)cc(C)nc3c2C(=O)Nc2ccc(C)cc2)c(OC)c1,102%,,82.9%,102%,87.7%,105%,105%,105%,87.7%,96.2%,105%,101%,99%,94.2%,100%,97.1%,105%
C=C1CCC2C3(C)COC(c4ccccc4)OC3CCC2(C)C1/C=C/C1=CCOC1=O (configuration not stated),-36.8% (active),,78.7%,50%,72.4%,,,26.2%,72.2%,-18.3% (active),31.4%,31.8%,8% (active),111%,28.7%,30.6%,25.6%
O=c1cc/c(=N\Nc2ccccc2)c(=O)/c1=N/Nc1ccccc1,18.9%,109%,107%,107%,109%,,,95.2%,92.8%,102%,126%,78.4%,90.1%,,94.1%,60.1%,98.6%
Fc1ccc(CNCCNc2ncnc3c2cnn3-c2ccccc2)cc1,84.6%,88%,98.6%,97.4%,94.6%,109%,92.1%,95.8%,,102%,95.4%,96.5%,99.9%,,107%,94.2%,103%
CCCCCCCCN(CCCCCCCC)CCCCCCNc1cc(OC)cc2cccnc12,52.3%,73.3%,92.4%,82.7%,102%,,111%,80.2%,104%,79.7%,95.2%,61.7%,-30.1% (active),93.4%,58.9%,78.7%,10.8%
Cc1ccc(NS(=O)(=O)c2cc(C)ccc2C)cc1,13.6%,54.8%,82.8%,92.6%,56.3%,3.62% (active),,2.96% (active),47.9%,39.1%,-24% (active),24.3%,17.6%,50.9%,16.2%,53.8%,19.9%
Nc1cc2c(cc1C(=O)c1cccc(F)c1)OCCO2,,91.1%,98.2%,105%,93.3%,116%,111%,97.9%,93.6%,84.5%,92.1%,99.2%,100%,95.4%,100%,89.7%,105%
Nc1cc2c([nH]c[n+]2CC#CCCl)c(SCC#CCCl)n1,-2.17% (active),0.0129% (active),-76.9% (active),,-21.7% (active),-21.1% (active),47.3%,-24.2% (active),-60.1% (active),-91.2% (active),-34.2% (active),,-98.6% (active),-96.9% (active),-80.2% (active),-57% (active),-27.2% (active)
